Sfp inh = blocks B. subtilis Sfp PPTase activity; Biochemical Sfp PPTase activity, qHTS; Potency, µM, for inactives: largest response in the series, negative = inhibition, hits mostly inhibitors; hit rate 3.5% among 310,000;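 also: the enzyme is Sfp with the accession as filed and its product quenches rhodamine fluorescence; 0% = enzyme reaction without inhibitor and -100% = no enzyme wells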
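Compounds were incubated with enzyme (final 15 nM) for 15 min at room temperature before substrate addition started the reaction. Fluorescence at 525 nm excitation, 598 nm emission was recorded immediately and after 30 minutes.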
VDR inh = vitamin D3 receptor (human) inhibition; VDR-SRC2-3 peptide fluorescence polarization, 2 h; Potency, µM, without a hit: max response, negative = inhibition, actives largely listed as inhibitors; hit rate 0.93% among 400,000; also: % is scaled to controls: 0 for no effect and ±100 for the full control effect
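Fluorescence polarization assay measuring small-molecule disruption of VDR binding to the coregulator peptide SRC2-3. Compounds were pin-transferred (23 nl) into the reagent mix and incubated 2 h at room temperature before reading.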
G9a block = blocks human histone lysine methyltransferase G9a; Q96KQ7; G9a H3K9 monomethylation, AlphaScreen, 2 h; Potency, µM (top dose mostly 102 µM), without a hit: at the highest dose activity, negative = inhibition, usual class: inhibitors; hit rate 8.8% among 350,000; AID 504332; also: % is scaled to controls: 0 for no effect and ±100 for the full control effect; nearly all actives have a fitted effect of over 75% in size
Target sequence (Q96KQ7 913-1193 limits assumed): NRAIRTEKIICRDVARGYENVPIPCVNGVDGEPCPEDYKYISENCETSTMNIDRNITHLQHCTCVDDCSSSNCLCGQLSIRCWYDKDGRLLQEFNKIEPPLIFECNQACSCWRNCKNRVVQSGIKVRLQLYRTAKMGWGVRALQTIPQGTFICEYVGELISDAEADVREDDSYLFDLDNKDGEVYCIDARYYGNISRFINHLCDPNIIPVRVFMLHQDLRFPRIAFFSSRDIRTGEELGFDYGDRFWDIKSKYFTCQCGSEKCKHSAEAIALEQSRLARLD
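AlphaScreen read-out: biotin-H3K9 peptide (500 nM) methylation by 20 nM enzyme with 20 uM SAM, 2 h at room temperature after 15 min compound preincubation; anti-monomethyl H3K9 antibody plus donor/acceptor beads, 10 min dark.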
12-LOX inh = inhibitors of human 12S-lipoxygenase ALOX12 | P18054 | purified 12hLO, xylenol orange hydroperoxide absorbance | Potency, µM (titrated, usually from 108 µM), inactives show top-dose activity change, negative = inhibition, usual class: inhibitors | hit rate 1.1% among 580,000 | AID 1671190; also: % is scaled to controls: 0 for no effect and ±100 for the full control effect
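Purified human 12hLO at 150 nM in 25 mM Hepes, 0.01% Triton X-100, pH 7.0, preincubated 15 min at room temperature with compound. Reaction started with 40 uM arachidonic acid, 30 min at room temperature. Hydroperoxide measured by Fe-xylenol orange, 573/405 nm absorbance ratio.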
Glioma ERSR ind = ER stress response induction in glioma; U87-MG GRP78 promoter luciferase reporter, 16 h; Potency, µM, inactives show at the highest dose activation, hits mostly activators; hit rate 0.02% among 420,000; AID 602332; also: series mostly up to about 76 µM; % of control where 0% means no effect; nearly all actives have a fitted effect of over 35% in size
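Stably transfected U87-MG glioma cells carrying a GRP78-based luciferase sensor; 16 h compound incubation. Luminescence end-point read 10 min after Bright-Glo addition at room temperature.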
* hit, by the source's call; ? = inconclusive; nt = no result shown; ! = not active in a repeat; [ ] = another dose, or the depositor's remark. The entries come from a sample that favours hits as a whole. Calls follow the shape of the dose curve; as a rule, active = well fitted curve in the direction sought with a large enough effect; inconclusive = small, poorly fitted or top-dose-only effect, or another doubt; inactive = no such curve, though single readings can be large; an effect the other way counts as inactive or inconclusive. Potency is read from the fitted curve at half-maximal effect.

SMILES | Sfp inh | VDR inh | G9a block | 12-LOX inh | Glioma ERSR ind
O=[N+]([O-])c1ccc(/C([O-])=C(/C(=S)NCc2ccco2)[n+]2ccccc2)cc1 | 8.91µM* | -4.9% | 35.5µM* | -30.8% | -1.8%
CC1CCCC(C)N1C(=O)c1cc(-c2ccco2)on1 (centres undefined) | -2.1% | 18.1% | 50.1µM* | -18.2% | 2.7%
O=C(CCN1CCN(C(=O)c2ccccc2)CC1)c1ccc(Br)cc1 | -5.0% | ? | 31.6µM* | -29.2% | -5.2%
S=c1[nH]nc([C@@H]2C[C@H]2c2ccccc2)n1-c1ccccc1Cl | 24.5% | -9.3% | 5.01µM* | -5.5% | -3.8%
O=C(CCNc1nc(Cl)nc2nc[nH]c12)NCCCO | nt | nt | nt | -26.9% | nt
Cc1ccn2c(Nc3ccc4c(c3)OCO4)c(-c3ccc(N(C)C)cc3)nc2c1 | nt | -11.2% | 2µM* | ? | 2.8%
Cn1c(=O)c2c(nc(CN3CCc4ccccc4C3)n2CCCO)n(C)c1=O | 12.3% | 7.2% | 11.2µM* | ? | -0.7%
Cc1sc2nc(CC(=O)NN)[nH]c(=O)c2c1C | ? | -6.0% | 39.8µM* | 12.7% | -1.1%
Cc1nc2cc(NC(C)C(=O)Nc3cccc(Cl)c3)ccc2o1 (centres undefined) | nt | nt | nt | 10.1% | nt
COc1ccc(-c2cc3ccc(OCc4nn[nH]n4)cc3oc2=O)cc1OC | 25.7% | -1.4% | 44.7µM* | ? | -1.7%
Cc1[nH]nc(SCC(=O)N2CCC(C)CC2)c1[N+](=O)[O-] | 89.1µM* | -4.8% | ? | -22.5% | -0.4%
COc1ccc(-c2c(C)nn3c(C(F)(F)F)cc(-c4ccccc4)nc23)cc1 | nt | -5.3% | 1.78µM* | -25.6% | -3.6%
O=C(NNC(=O)c1cccs1)Nc1cccc(Cl)c1 | -4.0% | -0.5% | 16.5%[0.0925 µM] | 0.0% | -2.7%
CCOC(=O)C1CCN(c2nc3ccccc3n3c(=O)n(CC(=O)Nc4ccc(C#N)cc4)nc23)CC1 | nt | nt | nt | 4.3% | nt
Cc1oc(-c2ccccc2)nc1CC(=O)Nc1ncccc1O | nt | nt | nt | -6.9% | nt
CCCCCCCCn1c2c(c(=N)c3ccccc31)CCC2 | 13.1% | -14.2% | -26.1% | ? | -8.3%
CCCNC(C)c1cc2ccccc2o1 (centres undefined) | nt | nt | nt | 21.7% | nt
CSc1ccc(CN2CCN(C(=O)c3ccncc3)CC2)cc1 | 11.6% | 11.7% | -3.3% | 2.3% | -3.8%
CC(C)c1ccc(/C=C2\SC(=S)N(CCC(=O)N3CCCCC3CCO)C2=O)cc1 (centres undefined) | -17.8% | ? | 44.7µM* | -8.9% | -13.8%
CC(NC(=O)c1ccco1)C(=O)N1CCC(c2c[nH]c3ccccc23)CC1 (centres undefined) | nt | nt | nt | 7.5% | nt
COc1cccc(C2=CC(c3ccc(N(C)C)cc3)n3ncnc3N2)c1 (centres undefined) | ? | nt | 39.8µM* | nt | nt
COC(=O)[C@]12CCC(C)(C)C[C@@H]1[C@@H]1C(=O)C=C3[C@@]4(C)C=C(C#N)C(=O)C(C)(C)[C@@H]4CC[C@@]3(C)[C@]1(C)CC2 | nt | nt | nt | 9.68µM* | -11.2%
CCOC(=O)c1c(-c2ccco2)csc1NC(=O)CSc1nnc(N)s1 | 25.1µM* | -1.0% | 39.8µM* | -21.9% | 0.9%
COc1ccc(N2C(=O)CC(Sc3nnc(-c4ccccc4F)n3C)C2=O)cc1 (centres undefined) | 1.0% | -17.7% | 11.2µM* | -2.9% | -0.9%
Cc1nc2sc(C#N)c(N)c2c2c1CCCC2 | 15.0% | 8.4% | 27.7%[12.7 µM] | 3.8% | 5.4%
SMILES | Sfp inh | VDR inh | G9a block | 12-LOX inh | Glioma ERSR ind
CCOc1nc2ccccc2nc1N1CCC(C(=O)Nc2ccc(Cl)cc2C)CC1 | nt | nt | nt | -51.4% | nt
COc1ccc2[nH]c(=O)c(CNc3ccc(C)cc3C)cc2c1 | 44.7µM* | 8.0% | 20µM* | -26.5% | 0.4%
COc1ccc(N2CCN(C(=O)COC(=O)Cc3ccc(F)cc3)CC2)cc1 | nt | -0.5% | 44.7µM* | -2.7% | -2.6%
COc1cccc(N(CC(=O)NCCSCc2ccco2)S(=O)(=O)c2ccccc2)c1 | -6.8% | -1.8% | -13.9% | -27.3% | -2.5%
CCOC(=O)c1c(C)c(C(=O)Nc2cccc(Cl)c2C)c(C)n1C | nt | nt | nt | -22.6% | nt
CCN(CC)S(=O)(=O)c1ccc(OC)c(NC(=O)C2CC(=O)N(c3ccc4c(c3)OCCO4)C2)c1 (centres undefined) | 9.5% | -5.1% | nt | 11.6% | 8.4%
Cc1ccc(-n2cc(CNCCN3CCOC3=O)c(-c3ccc(F)cc3)n2)cc1 | ? | -3.6% | -1.4% | 0.0% | 2.8%
Nc1ccc([N+](=O)[O-])cc1C(=O)NNC(=O)c1ccco1 | 12.0% | -20.8% | 0.0% | 133.6% | 1.0%
Fc1ccc(/C=C2\CCCC3=C2N=C2SC=C(c4ccccc4)N2C3c2ccc(F)cc2)cc1 (centres undefined) | nt | nt | nt | 22.4µM* | nt

Compound activity (PubChem)
